# Source: ChEMBL document CHEMBL1961873, “Compounds: GSK PKIS; Assays: Nanosyn kinase panel” (2012)
# Molecular target: Dual specificity tyrosine-phosphorylation-regulated kinase 1A (Homo sapiens) (UniProt Q13627)
# Settings: at 1 µM
row,Compound,inhibition [%]
1,CC(C)c1ccc(Nc2nccc(-c3cnn4ncccc34)n2)cc1,81.2
2,NS(=O)(=O)c1ccc(NC=C2C(=O)Nc3ccc4ncsc4c32)cc1,63.2
3,COC(=O)c1cncc(/C=C/c2c(C)cc(O)cc2C)c1,7.4
4,Nc1nccc(C#Cc2cncnc2Nc2ccc(OCc3cccc(F)c3)c(Cl)c2)n1,10.8
5,Oc1cccc(-c2nc(-c3ccccc3)[nH]c2-c2ccncc2)c1,8.77
6,Cc1ccc2c(-c3ccnc(Nc4ccc5c(c4)OCCO5)n3)c(-c3ccc(C(F)(F)F)cc3)nn2n1,2
7,Nc1nccc(-c2c(-c3ccc(F)cc3)nn3cc(C(F)(F)F)ccc23)n1,16.4
8,CCOc1nccc2c1nc(-c1nonc1N)n2CC,3.41
9,CCCN1CCCC(c2ccc(Nc3nc(Nc4cc(F)ccc4C(N)=O)c4cc[nH]c4n3)c(OC)c2)C1 (stereo not drawn),82.7
10,COc1cc(/C=N/Nc2ncnc3c2cnn3C(C)C)ccc1O,8.18
11,Cc1ccc(O)cc1Nc1ccnc2ccc(S(C)(=O)=O)cc12,12.6
12,COc1cc(Nc2nccc(-c3cnn4ncccc34)n2)cc(OC)c1,91.2
13,CN(C)C(=O)O[C@H]1CN[C@H](C#Cc2cc3ncnc(Nc4ccc(OCc5cccc(F)c5)c(Cl)c4)c3s2)C1,3.38
14,c1ccc(Nc2ncc(-c3ccccc3)o2)cc1,2.66
15,NC(=O)c1cccc(Nc2nccc(Nc3cccc(F)c3)n2)c1,0.26
16,Cc1cc(-c2ccccn2)cc(C)c1/C=C/c1cncc(-c2nn[nH]n2)c1,1.98
17,CCn1c(-c2nonc2N)nc2ccc(F)cc21,10.8

row,Compound,inhibition [%]
1,CN(C)c1cc2c(Nc3ccc4c(cnn4Cc4ccccc4)c3)ncnc2cn1,6.83
2,COC(=O)c1ccc2c(c1)C(=Cc1cc(Br)c(O)c(Br)c1)C(=O)N2,61.9
3,Cc1ccc(NC(=O)CC2CC2)cc1-c1ccc(C(=O)NCC2CC2)cc1,3.49
4,CN(C)C(=O)O[C@@H]1CN[C@@H](C#Cc2cc3ncnc(Nc4ccc(OCc5cccc(F)c5)c(Cl)c4)c3s2)C1,2.08
5,O=C(Nc1ccc(Oc2ccc3[nH]c(NC(=O)c4ccco4)nc3c2)cc1)Nc1cc(C(F)(F)F)ccc1F,-1.33
6,c1ccc(Cc2nc3ccc(Nc4ncnc5ccccc45)cc3[nH]2)cc1,9.77
7,CCS(=O)(=O)c1ccc(OC)c(Nc2nccc(N(C)c3ccc4c(C)n[nH]c4c3)n2)c1,3.45
8,COc1cccc(-n2ncc3c(N/N=C/c4ccc(C)cc4)ncnc32)c1,16.5
9,NS(=O)(=O)c1cccc(Nc2cc(-c3ccc(F)cc3)n[nH]2)c1,4.42
10,COc1cc2ncn(-c3cc(OCc4ccccc4S(C)(=O)=O)c(C#N)s3)c2cc1OC,19.3
11,Cc1ccc(Nc2ccnc(Nc3cccc(C(N)=O)c3)n2)cc1O,26.5
12,NS(=O)(=O)c1ccc(-c2cc3ccncc3cc2OCc2ccccc2)cc1,4.84
13,COc1cc2ncnc(Nc3ccc(C)c(O)c3)c2cc1OC,7.48
14,NS(=O)(=O)c1ccc(Nc2cc(-c3cccc(O)c3)n[nH]2)cc1,7.37
15,NS(=O)(=O)c1cccc(-c2cc3ccncc3cc2OCc2ccccc2)c1,5.5
16,CC(C)c1ccc2c(c1)NC(=O)/C2=N/Nc1ccc(S(N)(=O)=O)cc1,2.99
